# Values without a mark were called inactive. Some of the results follow. Active and inactive are the calls of the source.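 Rule for the calls, unless noted: active = mean inhibition above a 50% cutoff; inactive = the rest.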
# Columns and labels:
# [1] = target: Toll-like receptor 9 (Homo sapiens) (UniProt Q9NR96); assay: disruptors of TLR9 binding to MyD88 – cell-based, CHO, BLA complementation, fluorescence, triplicate, confirmation (AID 540250;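 active = mean inhibition across three repeats above about 21% taken from the earlier screen, limit read from the data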;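 note: blue over green emission ratio reports constitutive TLR9 MyD88 association via BLA complementation; 0% = DMSO vehicle wells and 100% = clavulanate BLA inhibitor wells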); details: CCF4 FRET ratio, at 4.98 µM, stronger effect = higher value
# Chain of Toll-like receptor 9 (Homo sapiens) (Q9NR96 whole entry, looked up): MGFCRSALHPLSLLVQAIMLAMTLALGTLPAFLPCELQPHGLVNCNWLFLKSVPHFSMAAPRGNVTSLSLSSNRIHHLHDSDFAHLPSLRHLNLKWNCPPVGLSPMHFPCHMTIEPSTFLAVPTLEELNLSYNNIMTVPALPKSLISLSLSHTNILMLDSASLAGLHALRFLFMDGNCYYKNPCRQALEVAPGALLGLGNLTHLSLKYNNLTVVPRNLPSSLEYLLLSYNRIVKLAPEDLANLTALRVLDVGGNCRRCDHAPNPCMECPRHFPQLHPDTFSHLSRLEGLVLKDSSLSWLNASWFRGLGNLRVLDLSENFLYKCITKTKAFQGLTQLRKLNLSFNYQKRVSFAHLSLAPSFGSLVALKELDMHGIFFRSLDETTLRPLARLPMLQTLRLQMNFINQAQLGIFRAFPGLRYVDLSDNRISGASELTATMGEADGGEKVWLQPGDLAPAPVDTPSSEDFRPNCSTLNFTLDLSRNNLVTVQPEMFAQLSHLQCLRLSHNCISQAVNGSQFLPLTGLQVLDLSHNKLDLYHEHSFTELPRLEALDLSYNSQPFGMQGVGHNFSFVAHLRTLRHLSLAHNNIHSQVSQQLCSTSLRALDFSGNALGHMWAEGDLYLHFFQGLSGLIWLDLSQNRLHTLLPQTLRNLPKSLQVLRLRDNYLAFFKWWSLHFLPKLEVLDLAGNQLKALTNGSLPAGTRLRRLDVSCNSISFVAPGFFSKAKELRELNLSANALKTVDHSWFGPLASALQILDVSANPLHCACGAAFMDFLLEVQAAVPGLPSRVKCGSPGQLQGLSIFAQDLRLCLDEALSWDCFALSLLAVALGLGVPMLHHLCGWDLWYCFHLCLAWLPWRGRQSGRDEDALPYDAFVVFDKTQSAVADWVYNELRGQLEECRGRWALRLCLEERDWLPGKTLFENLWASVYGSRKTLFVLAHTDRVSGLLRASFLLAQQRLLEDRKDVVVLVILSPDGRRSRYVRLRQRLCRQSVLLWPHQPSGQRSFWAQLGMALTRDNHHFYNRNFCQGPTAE
# [2] = BLA reporter readout interference – cell-based, fluorescence, artefact control for TLR9-MyD88 binding inhibitor project (AID 540251); details: CHO-BLA cells, CCF4 FRET ratio, at 4.98 µM, stronger effect = higher value;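 note: counterscreen of TLR9-MyD88 hits on CMV-driven BLA in CHO-K1 cells; 0% = DMSO alone and 100% = clavulanate blocking BLA; higher means less blue over green ratio so more BLA blockade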
# [3] = CHO cell viability loss – luminescence, single concentration, cytotoxicity control for TLR9-MyD88 binding inhibitor project (AID 588336; in the data active = inhibition above about 11%); details: TLR9-MyD88 CHO cells cytotoxicity, at 4.98 µM, stronger effect = higher value
# [4] = target: Serine protease HTRA1 (Homo sapiens) (UniProt Q92743); assay: confirming inhibition of human HTRA1 – biochemical, fluorescence polarization, confirmation (AID 540248;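 active = mean inhibition over three repeats above a set limit taken from the earlier primary screen, cut at about 37% in these data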;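 note: 0% = HTRA1 with DMSO and 100% = wells lacking HTRA1; inhibitors block probe binding so polarization drops and inhibition rises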); details: recombinant HTRA1, FP-rhodamine activity-based probe, at 5.96 µM, stronger effect = higher value
# [5] = target: (Lyso)-N-acylphosphatidylethanolamine lipase (Mus musculus) (UniProt Q8VD66); assay: mouse ABHD4 hydrolase blockers, triplicate – biochemical, fluorescence polarization, confirmation (AID 720658;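 active = mean inhibition across replicates above the hit cutoff set in the primary screen, cut at about 30% in these data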;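 note: 0% = wild-type ABHD4 with DMSO and 100% = catalytically dead S159A mutant with DMSO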); details: purified mABHD4, FP-Rh probe fluorescence polarization; at 8.92 µM; stronger effect = higher value
# Chain of (Lyso)-N-acylphosphatidylethanolamine lipase (Mus musculus) (Q8VD66 whole entry, looked up): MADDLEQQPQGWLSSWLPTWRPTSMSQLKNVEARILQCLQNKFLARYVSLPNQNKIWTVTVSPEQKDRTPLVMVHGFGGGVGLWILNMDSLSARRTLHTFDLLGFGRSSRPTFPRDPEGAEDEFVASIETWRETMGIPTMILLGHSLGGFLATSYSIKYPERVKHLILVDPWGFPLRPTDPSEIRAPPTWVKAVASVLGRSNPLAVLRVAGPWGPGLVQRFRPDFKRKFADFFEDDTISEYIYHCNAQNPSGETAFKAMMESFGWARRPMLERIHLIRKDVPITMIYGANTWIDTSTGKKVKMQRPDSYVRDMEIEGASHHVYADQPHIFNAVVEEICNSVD
# [6] = target: Photoreceptor-specific nuclear receptor (Homo sapiens) (UniProt Q9Y5X4); assay: retest of NR2E3-NCOR disrupting agonists – cell-based, luminescence, CHO-S two-hybrid, confirmation (AID 624378;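 active = average inhibition above a cutoff equal to the mean inhibition of all tested compounds plus one SD, cut at about 70% in these data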;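 note: 0% = DMSO in NR2E3 cells and 100% = DMSO in cells lacking NR2E3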); details: CHO-S mammalian two-hybrid NR2E3-NCOR, luciferase luminescence; at 3.98 µM; stronger effect = higher value
# Chain of Photoreceptor-specific nuclear receptor (Homo sapiens) (Q9Y5X4 whole entry, looked up, the tested form may be a part): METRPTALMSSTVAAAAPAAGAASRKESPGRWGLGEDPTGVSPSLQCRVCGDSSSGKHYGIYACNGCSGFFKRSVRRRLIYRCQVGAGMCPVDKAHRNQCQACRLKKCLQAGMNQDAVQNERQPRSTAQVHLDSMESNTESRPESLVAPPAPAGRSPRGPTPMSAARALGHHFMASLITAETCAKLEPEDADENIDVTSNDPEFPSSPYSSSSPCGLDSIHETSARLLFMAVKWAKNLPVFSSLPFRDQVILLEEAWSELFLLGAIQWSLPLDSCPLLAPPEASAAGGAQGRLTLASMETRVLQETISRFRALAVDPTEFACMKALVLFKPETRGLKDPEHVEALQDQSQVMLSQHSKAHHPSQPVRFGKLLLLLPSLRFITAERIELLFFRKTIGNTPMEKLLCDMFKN
# [7] = nonselective effects on VP16 transactivation – cell-based, luminescence, CHO-S, high throughput, counter-screen for NR2E3 agonist project, confirmation (AID 624379;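 active = mean inhibition above a cutoff equal to the average over all tested compounds plus one standard deviation, cut at about 70% in these data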;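 note: luciferase from a UAS reporter driven by GAL4-VP16 transactivation; 0% = DMSO with VP16-transfected cells and 100% = DMSO with cells lacking VP16; higher means less reporter light so more repression of VP16 activity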); details: CHO-S GAL4-VP16 luciferase reporter, at 3.98 µM, stronger effect = higher value
# [8] = target: Receptor-interacting serine/threonine-protein kinase 2 (Homo sapiens) (UniProt O43353); assay: inhibitors of RIPK2 association with NOD2 – fluorescence, CHO cells, BLA complementation, triplicate, confirmation (AID 624370;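 active = mean inhibition across replicates above a set limit taken from the earlier primary screen, cut at about 21% in these data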;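 note: 0% = DMSO-only wells and the high end = clavulanate BLA-blocked wells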); details: CCF4 FRET, at 4.98 µM, stronger effect = higher value
# Chain of Receptor-interacting serine/threonine-protein kinase 2 (Homo sapiens) (O43353 whole entry, looked up): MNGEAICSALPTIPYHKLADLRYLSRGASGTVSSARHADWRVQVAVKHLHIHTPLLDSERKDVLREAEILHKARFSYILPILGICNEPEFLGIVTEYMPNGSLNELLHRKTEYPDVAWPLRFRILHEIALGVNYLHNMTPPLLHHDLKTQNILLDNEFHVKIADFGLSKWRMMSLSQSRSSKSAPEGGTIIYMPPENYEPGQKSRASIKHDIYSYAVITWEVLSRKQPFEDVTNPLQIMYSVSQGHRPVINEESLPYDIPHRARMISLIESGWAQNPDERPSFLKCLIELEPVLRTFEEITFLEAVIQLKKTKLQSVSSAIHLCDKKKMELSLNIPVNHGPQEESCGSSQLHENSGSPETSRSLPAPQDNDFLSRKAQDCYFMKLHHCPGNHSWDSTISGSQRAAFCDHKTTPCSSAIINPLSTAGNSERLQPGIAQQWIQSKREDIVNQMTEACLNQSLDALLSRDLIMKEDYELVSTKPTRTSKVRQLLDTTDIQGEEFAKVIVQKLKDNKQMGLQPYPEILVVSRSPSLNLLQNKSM
# [9] = BLA reporter readout interference – cell-based, CHO-K1 CMV-bla, CCF4 FRET, fluorescence, artefact control for NOD2-RIPK2 interaction inhibitor project, confirmation (AID 624371;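 active = mean inhibition above the low-control mean inhibition plus three low-control SD, cut at about 11% in these data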;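 note: 0% = DMSO only wells and 100% = clavulanate high control wells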); details: CCF4 FRET ratio, counterscreen, at 4.98 µM, stronger effect = higher value
# [10] = system: transactivating tegument protein VP16 (Human herpesvirus 1); assay: compounds suppressing VP16-driven luciferase signal – cell-based, luminescence, single concentration, counter-screen for SRC2 inhibitor project (AID 652007; in the data active = inhibition above about 36%); details: cell-based VP16 transactivation luciferase reporter, at 8.9 µM, stronger effect = higher value
# [11] = target: Nuclear receptor coactivator 2 (Homo sapiens) (UniProt Q15596); assay: inhibition of GAL4-SRC2 driven luciferase expression – cell-based, luminescence, HEK293, triplicate, confirmation (AID 652008;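 active = mean inhibition above 46.5%, the solvent-only control mean plus 3 SD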;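 note: 0% = DMSO-treated cells and 100% = Gossypol at 36 µM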); details: HEK293 GAL4-SRC2 luciferase reporter, at 8.9 µM, stronger effect = higher value
# Chain of Nuclear receptor coactivator 2 (Homo sapiens) (Q15596 whole entry, looked up, the tested form may be a part): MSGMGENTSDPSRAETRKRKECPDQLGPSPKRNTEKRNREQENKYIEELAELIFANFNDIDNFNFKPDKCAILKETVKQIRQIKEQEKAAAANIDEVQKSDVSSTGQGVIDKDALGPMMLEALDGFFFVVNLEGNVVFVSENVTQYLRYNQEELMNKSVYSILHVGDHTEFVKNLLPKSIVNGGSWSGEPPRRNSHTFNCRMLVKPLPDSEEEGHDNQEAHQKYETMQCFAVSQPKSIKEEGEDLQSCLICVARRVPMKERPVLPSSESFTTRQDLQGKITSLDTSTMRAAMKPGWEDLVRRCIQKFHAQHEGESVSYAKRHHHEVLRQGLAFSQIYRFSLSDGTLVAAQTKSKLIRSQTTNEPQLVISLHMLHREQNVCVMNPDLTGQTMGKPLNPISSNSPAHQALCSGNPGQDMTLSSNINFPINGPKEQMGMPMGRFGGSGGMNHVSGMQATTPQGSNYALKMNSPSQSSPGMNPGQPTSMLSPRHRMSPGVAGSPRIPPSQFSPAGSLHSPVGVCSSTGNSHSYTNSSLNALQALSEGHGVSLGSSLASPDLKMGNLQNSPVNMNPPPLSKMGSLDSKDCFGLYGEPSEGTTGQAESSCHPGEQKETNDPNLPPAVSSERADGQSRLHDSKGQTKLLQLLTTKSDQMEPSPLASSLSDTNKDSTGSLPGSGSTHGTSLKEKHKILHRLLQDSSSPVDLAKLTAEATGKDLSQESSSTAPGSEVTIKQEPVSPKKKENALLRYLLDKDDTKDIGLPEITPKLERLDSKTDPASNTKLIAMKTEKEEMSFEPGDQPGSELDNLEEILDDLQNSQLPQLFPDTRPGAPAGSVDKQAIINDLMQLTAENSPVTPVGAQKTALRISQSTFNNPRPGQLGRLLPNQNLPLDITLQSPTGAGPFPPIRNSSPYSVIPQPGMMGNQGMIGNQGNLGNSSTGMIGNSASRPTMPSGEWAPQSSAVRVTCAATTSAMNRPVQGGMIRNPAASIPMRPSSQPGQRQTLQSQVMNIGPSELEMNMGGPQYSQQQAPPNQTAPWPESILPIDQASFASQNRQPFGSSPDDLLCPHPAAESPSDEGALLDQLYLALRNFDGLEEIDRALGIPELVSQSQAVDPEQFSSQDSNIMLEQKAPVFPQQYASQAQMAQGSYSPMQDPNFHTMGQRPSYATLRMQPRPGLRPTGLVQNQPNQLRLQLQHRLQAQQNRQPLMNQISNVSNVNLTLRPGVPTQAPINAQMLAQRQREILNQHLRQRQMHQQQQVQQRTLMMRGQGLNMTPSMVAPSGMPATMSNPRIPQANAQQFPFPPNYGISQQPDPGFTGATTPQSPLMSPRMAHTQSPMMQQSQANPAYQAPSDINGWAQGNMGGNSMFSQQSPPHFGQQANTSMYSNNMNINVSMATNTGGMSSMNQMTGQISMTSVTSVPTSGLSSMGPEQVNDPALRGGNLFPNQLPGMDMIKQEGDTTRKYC
smiles,measurement,setting,value
O=[N+]([O-])c1c(NCCO)cc(Sc2nc3ccccc3s2)c2nonc12,inhibition,[1],71.1% (active)
same,inhibition,[2],17.3%
same,inhibition,[3],98.7% (active)
Brc1ccccc1C1Nc2cccc3cccc(c23)N1,inhibition,[4],2.05%
same,inhibition,[5],42.5% (active)
CCOC(=O)C1Nc2ccc(C(F)(F)F)cc2C2C=CCC12 (stereo not given),inhibition,[4],30.3%
same,inhibition,[5],24.3%
CC[C@@H]1Cc2cc(O)ccc2C2=C1c1ccc(O)cc1C[C@H]2CC,inhibition,[4],47% (active)
same,inhibition,[5],31% (active)
COc1ccc(-c2nn(-c3ccccc3)cc2/C=N/Nc2ccccn2)cc1OC,inhibition,[1],2.6%
same,inhibition,[2],2.28%
same,inhibition,[3],4.63%
COc1cnc(-c2ccccn2)nc1Oc1ccc(C(C)(C)C)cc1,inhibition,[4],53.5% (active)
same,inhibition,[6],28.4%
same,inhibition,[7],13.6%
O=C(COC(=O)c1c2c(nc3ccccc13)/C(=C\c1cccs1)CCC2)Nc1ccccc1Cl,inhibition,[1],11.4%
same,inhibition,[2],18.4%
same,inhibition,[3],-3.1%
Cc1cccc(NC(=O)c2nc(S(=O)(=O)Cc3ccccc3)ncc2Cl)c1,inhibition,[1],46.4% (active)
same,inhibition,[2],43.2%
same,inhibition,[3],97% (active)
same,inhibition,[8],78.4% (active)
same,inhibition,[9],43.9% (active)
same,inhibition,[10],38.7% (active)
same,inhibition,[11],44.1%
Oc1ccc2ccc3cccc[n+]3c2c1,inhibition,[1],11.3%
same,inhibition,[2],11.8%
same,inhibition,[3],5.09%
same,inhibition,[8],36.5% (active)
same,inhibition,[9],32.6% (active)
CNC(=S)N/N=C/c1ccc(OCc2ccccc2)c(Br)c1,inhibition,[1],27.6% (active)
same,inhibition,[2],27.6%
same,inhibition,[3],43.4% (active)
same,inhibition,[8],54.2% (active)
same,inhibition,[9],52.8% (active)

# Reference: PubChem BioAssay
